Compounds with a hit are over-represented: about 3.1% of the library has one in this group of screens.
esBAF inh: SWI/SNF esBAF complex inhibition; mouse ES cells, Bmi1-luciferase knock-in reporter, 24 h; 100% = twice the neutral-well signal; reporter increase, % at 12.5 µM; 2% of 350,000 active; AID 602393; in the data active = activation above about 40%; inconclusive = no clear call, values can overlap the other calls;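 note: 0% = median of the plate's neutral control wells and 100% = double that signal; a rise in the Bmi1 reporter signal indicates esBAF inhibition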
MITF TRPM1 HTS: MITF TRPM1 promoter activation in melanoma cells | SK-MEL-5 TRPM1-promoter luciferase, 24 h; % of positive control, neutral wells = 0 | 0.75% of 300,000 active | activation, % at 12.5 µM;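 active = mean activation of at least 80% with every replicate also reaching 80%; inconclusive = mean reaches 80% but some replicate falls short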;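 note: 0% = neutral control wells and 100% = parthenolide positive control wells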
Statin myotox sup: suppressors of simvastatin-induced myotoxicity in C2C12 myotubes; 0.78% of 330,000 active; AID 602340; ATP luminescence, 48 h; scaled: DMSO 0, geranylgeraniol control 100; rescue of ATP level, % at 7.49 µM;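 active = mean ATP rescue above about 67%, or every replicate alone reaching that limit, limit read from the data, passing the limit was not always enough; inconclusive = no clear call, values can overlap the other calls; inactive = mean under the limit and some replicate under it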;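 note: myotubes were challenged with 10 µM simvastatin during compound exposure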
Wnt bcat act: activates Wnt/beta-catenin signaling in a reporter cell assay; activator, plate reader; activation, % at 9.35 µM; 1.2% of 300,000 active; AID 743398; in the data active = activation above about 30%, passing the limit was not always enough; inconclusive = no clear call, values can overlap the other calls;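 note: 0% = neutral control wells and 100% = positive control wells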
Rtt109 HAT inh: blocks Candida albicans Rtt109/Vps75 acetyltransferase activity. purified Rtt109/Vps75, ThioGlo CoA-SH fluorescence, 4 h. inhibition, % at 34.9 µM. 0.16% of 330,000 active. AID 540336;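 active = inhibition of at least 50% in every replicate; inconclusive = best replicate reaches 50% inhibition but some replicates fall short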
Target sequence (Q5AAJ8 whole entry, looked up): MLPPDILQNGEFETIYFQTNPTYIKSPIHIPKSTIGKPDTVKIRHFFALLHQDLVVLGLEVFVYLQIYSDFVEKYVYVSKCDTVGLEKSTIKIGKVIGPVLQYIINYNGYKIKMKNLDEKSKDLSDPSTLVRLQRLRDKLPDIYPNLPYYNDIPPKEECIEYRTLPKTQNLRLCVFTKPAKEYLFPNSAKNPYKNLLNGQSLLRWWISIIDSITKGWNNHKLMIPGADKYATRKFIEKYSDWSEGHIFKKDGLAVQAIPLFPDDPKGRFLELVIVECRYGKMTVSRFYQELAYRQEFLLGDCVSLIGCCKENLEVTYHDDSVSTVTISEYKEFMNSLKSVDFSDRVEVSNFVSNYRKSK
* hit, by the source's call; ? = inconclusive; . = no result given.

SMILES	esBAF inh	MITF TRPM1 HTS	Statin myotox sup	Wnt bcat act	Rtt109 HAT inh
Cc1cc(C(=O)CN2C(=O)c3cccc(N)c3C2=O)c(C)n1Cc1cccs1	43.1*	106.5*	.	19.8	-41.1
COCCNC(=O)c1cc2sc3ccccc3c2s1	2.3	.	-50.9	46.0*	-6.0
Oc1ccccc1-c1nnc(COc2ccc(Cl)cc2Cl)o1	12.1	96.0*	-1.6	?	-8.1
O=C(Nc1ccccc1F)c1cc2nc(C(F)F)cc(C(F)F)n2n1	58.4*	54.7	11.3	.	-19.7
CCCNc1ccc(C(=O)OCC)cc1[N+](=O)[O-]	51.9*	76.9	-0.5	8.3	5.6
COc1ccc(-n2nc(C(=O)NCC(=O)N3CCN(c4ccccc4OC)CC3)c3ccccc3c2=O)cc1OC	17.1	34.4	-9.4	4.0	-10.0
COCCCNC(=S)N/N=C/c1ccccc1O	49.5*	.	-1.7	3.4	-12.4
C[C@H](CO)N1C[C@H](C)[C@@H](CN(C)Cc2cncnc2)Oc2ncc(/C=C/c3ccccc3)cc2C1=O	-5.8	.	-55.9	.	.
Nc1ccccc1Sc1nc2ccccc2[nH]1	.	-4.3	.	-1.7	101.4*
C[C@@H]1CN([C@@H](C)CO)C(=O)c2cccc(NC(=O)c3ccc(-c4nccs4)cc3)c2O[C@@H]1CN(C)Cc1ccc(C(F)(F)F)cc1	2.9	.	74.3*	.	.
COc1cc(/C=C(\C#N)C(=O)Nc2cccc(C(=O)O)c2)ccc1OCc1ccc(C)cc1	.	91.1*	.	24.7	16.0
CN1C(=O)C2(OCC(C)([N+](=O)[O-])CO2)c2ccccc21 (configuration not stated)	-2.5	-9.4	-10.9	-2.4	-1.6
O=C(CNC(=O)c1ccc(F)cc1)c1ccc(Cl)cc1	53.1*	53.9	3.9	18.6	52.4*
C[C@@H]1CCCCO[C@H](CN(C)Cc2ccccc2)[C@H](C)CN([C@H](C)CO)C(=O)c2cc(NC(=O)c3ccccc3)ccc2O1	5.6	.	.	.	.
CCOC(=O)C1=C(C)NC2=C(C(=O)c3ccccc32)C1c1cccc2ccccc12 (configuration not stated)	0.0	-15.1	-52.0	-2.5	-6.0
CCCN1C[C@H](C)[C@H](OC)CN(C)C(=O)c2cc(NC(=O)c3cccc(OC)c3)ccc2OC[C@H]1C	0.4	.	23.6	.	.
C[C@H](CO)N1C[C@H](C)[C@@H](CN(C)S(=O)(=O)c2ccccc2)OCCCC[C@H](C)Oc2ccc(NC(=O)Nc3ccc(F)cc3)cc2C1=O	-0.6	.	.	.	.
COCCCn1c(SCC(=O)NCc2ccco2)nc2sc3c(c2c1=O)CCC3	-4.1	-9.2	132.3*	-3.5	0.0
O=C(c1ccc(S(=O)(=O)N2CCCCC2)cc1)N1CCN(c2ccccc2F)CC1	.	2.6	.	-10.5	9.6
Clc1ccc(OCc2noc(-c3ccsc3)n2)c(Cl)c1	64.0*	.	-4.3	64.7*	0.8
COC(=O)[C@@H](NC(=O)NCCC1=CCCCC1)C(C)C	4.0	1.3	3.3	65.2*	-0.2
COc1cccc(-c2ccc3c(c2)O[C@@H](CN(C)C(=O)C2CCOCC2)[C@@H](C)CN([C@H](C)CO)S3(=O)=O)c1	2.8	.	4.1	.	.
CCN1CCN(c2ccc(NC(=O)c3ccco3)cc2Cl)CC1	36.0	62.5	-1.1	15.4	1.1
O=C(Nc1ccc(F)c([N+](=O)[O-])c1)c1ccc2c(c1)OCCO2	49.8*	55.6	.	20.3	4.8
COc1cc(C2=NOC(C(=O)NCc3cccs3)C2)cc(OC)c1OC (configuration not stated)	1.3	-26.9	87.3*	-9.1	-8.1
SMILES	esBAF inh	MITF TRPM1 HTS	Statin myotox sup	Wnt bcat act	Rtt109 HAT inh
COc1ccc(C)cc1NC(=O)C1CCCN1C(=O)OCc1ccccc1 (configuration not stated)	-1.8	-6.8	131.9*	.	-2.7
COc1ccc2c(c1)N(C)C(=O)CC(c1ccccc1)=N2	6.0	.	107.7*	1.1	-11.6
COc1ccc(NC(=O)C2(N(C(=O)Cn3nnnc3N)c3ccc(OC)cc3)CCCCC2)cc1	-6.2	-6.2	6.3	1.8	-1.7
COc1ccccc1NC(=O)Nc1nnc(C(C)c2ccccc2)s1 (configuration not stated)	53.0*	10.8	18.9	-1.0	-8.7
C[C@H]1CN([C@@H](C)CO)C(=O)c2cc(-c3ccncc3)cnc2O[C@@H]1CN(C)C(=O)C1CC1	1.0	.	45.8	.	.
C[C@H]1CN([C@@H](C)CO)C(=O)c2cccc(NC(=O)c3cnccn3)c2O[C@H]1CN(C)Cc1ccc2c(c1)OCO2	-4.6	.	-1.0	.	.
CCOC(=O)C(C)n1nc(/C=C/c2ccc(OC)cc2)ccc1=O (configuration not stated)	.	1.7	.	-0.2	2.4
Cc1ccc(-c2nn(-c3ccccc3)cc2C=O)o1	?	22.3	-1.2	45.5*	4.0
Cc1nn(C)cc1NC(=O)C[C@@H]1CC[C@@H]2[C@@H](COc3ccc(NC(=O)C(C)C)cc3C(=O)N2C)O1	-3.0	.	-0.7	.	.
Cn1ncc(Cl)c1C(=O)Nc1ccc2c(c1)CCC2	51.9*	29.2	-5.7	23.7	0.9
C[C@@H]1CCCCO[C@H](CN(C)C(=O)Nc2ccc3c(c2)OCO3)[C@H](C)CN([C@@H](C)CO)C(=O)c2cc(NC(=O)Cc3ccccc3)ccc2O1	-1.8	.	.	.	.
O=C(COC(=O)C1CC1)c1c[nH]c2ccccc12	47.8*	63.5	-19.7	.	-5.0
O=C(Nc1nnc(-c2cccs2)s1)c1cccc(F)c1	60.0*	32.5	3.7	39.3*	-17.9
COc1cccc(/C=N/NC(=O)c2ccoc2C)c1O	-27.7	1.9	-4.6	26.6	-6.1
Oc1ccccc1-c1nnc(COc2ccccc2)o1	?	70.5	-6.0	17.8	-11.2
COc1cc(/C=N/Nc2snc(SC)c2C#N)ccc1O	60.4*	15.2	-49.7	.	4.7
CN(Cc1nc(-c2ccccn2)no1)S(=O)(=O)c1ccccc1	1.7	.	.	1.1	-1.6
Cc1ccnc(NC(=O)C2COc3ccccc3O2)c1 (configuration not stated)	.	88.0*	.	57.6*	-3.5
O=C(N/N=C/c1ccncc1)c1nc2ccccc2c(=O)[nH]1	.	31.9	.	21.1	-4.5
O=C(N/N=C/C(Br)=C/c1ccccc1)c1cccs1	.	62.7	.	?	-0.1
Cc1cc(C(=O)CN2C(=O)NC3(CCCCC3)C2=O)c(C)n1Cc1ccc2c(c1)OCO2	50.7*	31.9	39.6	.	-21.6
COc1ccccc1NC(=O)N[C@@H]1CC[C@H](CCn2cc(-c3ccccc3OC)nn2)O[C@@H]1CO	5.2	.	-5.1	.	.
O=C(CN1C(=O)C2C3C=CC(C3)C2C1=O)Nc1ccc2c(c1)OCCO2 (configuration not stated)	41.2*	52.8	2.0	.	3.8
COc1ccc2sc(NCc3ccccc3)nc2c1	98.9*	111.0*	-1.6	33.0*	-4.4
COc1ccc(-c2ccc([C@@H]3[C@@H](C#N)N(C(=O)NC4CCCCC4)[C@H]3CO)cc2)cc1	1.5	.	43.1	.	.
SMILES	esBAF inh	MITF TRPM1 HTS	Statin myotox sup	Wnt bcat act	Rtt109 HAT inh
COc1cccc(NC(=O)CSc2nnc(-c3ccc(C)cc3)o2)c1	59.7*	45.1	6.0	20.0	-13.7
Cc1ccc(O)c(N=Nc2ccccc2)n1	62.8*	68.2	1.5	41.1*	3.5
N#CCCN(C(=O)CSc1ccc2c(c1)OCCO2)c1ccccc1	-1.2	.	-1.4	-4.1	15.6
CCOC(=O)c1csc(-c2ccc3c(c2)CCO3)n1	.	.	.	40.1*	-3.7
CCC12CC3CC(C1)CC(C(=O)NNC(N)=O)(C3)C2	0.7	-9.1	105.7*	-0.8	-22.8
COc1cc(/C=N/NC(=O)c2ccncc2)ccc1OCC(=O)Nc1ccccc1	28.3	99.0*	5.5	17.0	9.2

Assay outcomes as filed in PubChem BioAssay.
